Out of some 5,500 compounds screened, about 2,000 (36%) were called active. About 18% were inconclusive and are not listed. Cut-off read from the data, not from the text of the source: active = normalized growth mostly below about 0.91 (no sharp cut-off); inconclusive = no clear call, values can overlap the other calls; inactive = mostly above about 0.92. The list shows a part of the results.
Experiment: chemical genetic growth profiling, strain panel (AID 1159580);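 note: tested at 20 µM; growth read once vehicle control cultures reached saturation at 30 °C; 1 = growth at the plate median or of vehicle wells; lower values mean less growth of the strain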
Conditions: S. cerevisiae deletion strains, growth OD

Measured: normalized growth

CC(=O)Nc1ccc([N+](=O)[O-])cc1[N+](=O)[O-]
active: locus YAR019C, strain CDC15, hits give low values 0.619 | locus YDL101C, strain DUN1, hits give low values 0.671 | locus YDL132W, strain cdc53, hits give low values 0.838 | locus YDL214C, strain PRR2, hits give low values 0.165 | locus YDR054C, strain cdc34, hits give low values 0.625 | locus YDR477W, strain SNF1, hits give low values 0.188 | locus YER123W, strain YCK3, hits give low values 0.114 | locus YER133W, strain GLC7, hits give low values 0.131 | locus YFL029C, strain CAK1, hits give low values 0.605 | locus YFR019W, strain FAB1, hits give low values 0.27 | locus YGR040W, strain KSS1, hits give low values 0.206 | locus YGR052W, strain FMP48, hits give low values 0.175 | locus YGR092W, strain DBF2, hits give low values 0.349 | locus YHR030C, strain SLT2, hits give low values 0.123 | locus YHR079C, strain IRE1, hits give low values 0.388 | locus YHR082C, strain KSP1, hits give low values 0.205 | locus YHR205W, strain SCH9, hits give low values 0.0559 | locus YJL095W, strain BCK1, hits give low values 0.174 | locus YJL157C, strain FAR1, hits give low values 0.307 | locus YJR066W, strain TOR1 (second series), hits give low values 0.145 | locus YJR066W, strain TOR1, hits give low values 0.152 | locus YKL048C, strain ELM1, hits give low values 0.707 | locus YKL067W, strain YNK1, hits give low values 0.284 | locus YKL101W, strain HSL1, hits give low values 0.534 | locus YKL193C, strain SDS22, hits give low values 0.753 | locus YKL203C, strain TOR2, hits give low values 0.213 | locus YLR113W, strain HOG1, hits give low values 0.153 | locus YLR133W, strain CKI1, hits give low values 0.438 | locus YLR403W, strain SFP1, hits give low values 0.21 | locus YML070W, strain DAK1, hits give low values 0.202 | locus YMR205C, strain PFK2 (second series), hits give low values 0.511 | locus YMR277W, strain FCP1, hits give low values 0.668 | locus YNL020C, strain ARK1, hits give low values 0.558 | locus YNL161W, strain CBK1, hits give low values 0.722 | locus YNL183C, strain NPR1, hits give low values 0.105 | locus YNL222W, strain SSU72, hits give low values 0.711 | locus YNL307C, strain MCK1 (second series), hits give low values 0.241 | locus YOL078W, strain AVO1, hits give low values 0.679 | locus YOL136C, strain PFK27, hits give low values 0.227 | locus YOR061W, strain CKA2, hits give low values 0.587 | locus YOR119C, strain RIO1, hits give low values 0.196 | locus YOR231W, strain MKK1, hits give low values 0.396 | locus YPL031C, strain PHO85, hits give low values 0.213 | locus YPL153C, strain RAD53, hits give low values 0.271 | locus YPL204W, strain HRR25, hits give low values 0.276 | locus YPL256C, strain CLN2, hits give low values 0.164 | strain TSCII, hits give low values 0.587
inactive: locus YBL105C, strain PKC1, hits give low values 0.925 | locus YBR135W, strain CKS1, hits give low values 0.911 | locus YBR136W, strain MEC1, hits give low values 0.922 | locus YBR160W, strain CDC28, hits give low values 0.918 | locus YDL017W, strain CDC7, hits give low values 0.927 | locus YDL028C, strain MPS1, hits give low values 0.924 | locus YDL108W, strain KIN28, hits give low values 0.912 | locus YDR052C, strain DBF4, hits give low values 0.931 | locus YDR226W, strain ADK1, hits give low values 0.911 | locus YFL009W, strain cdc4, hits give low values 0.899 | locus YFR003C, strain YPI1, hits give low values 0.926 | locus YFR028C, strain CDC14, hits give low values 0.9 | locus YIL147C, strain SLN1, hits give low values 0.927 | locus YJL128C, strain PBS2, hits give low values 0.878 | locus YJR016C, strain ILV3, hits give low values 0.924 | locus YNL006W, strain LST8, hits give low values 0.927 | locus YNL207W, strain RIO2, hits give low values 0.909 | locus YOR329C, strain SCD5, hits give low values 0.929 | locus YPL209C, strain IPL1, hits give low values 0.915 | locus YPR025C, strain CCL1, hits give low values 0.92 | locus YPR106W, strain ISR1, hits give low values 0.926 | locus YPR111W, strain DBF20, hits give low values 0.902 | strain NNK1, hits give low values 0.931

— PubChem BioAssay AID1159580 (chemical genetic matrix, 2015)
